Test results from PubChem BioAssay AID1159580 (chemical genetic matrix, 2015).
Several values for one entry are separate records, joined by “and”; a condition that tells them apart may be missing. Equal entries are not always repeated. Screen size: about 5,500 compounds; about 2,000 (36%) were called active. About 18% were inconclusive and are not listed. No stated cut-off is given here; in the data, active means normalized growth mostly below about 0.91 (no sharp cut-off); inconclusive means no clear call, values can overlap the other calls; inactive means mostly above about 0.92. The list shows a part of the results.

Assay: chemical genetic growth profiling, strain panel (AID 1159580);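 further: tested at 20 µM; growth read once vehicle control cultures reached saturation at 30 °C; 1 = growth at the plate median or of vehicle wells; lower values mean less growth of the strain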
Settings: S. cerevisiae deletion strains, growth OD

Measured: normalized growth

COc1cc([C@@H]2c3cc4c(cc3[C@H](OC(C)=O)[C@H]3COC(=O)[C@H]23)OCO4)cc(OC)c1OC
inactive: locus YAL021C, strain ccr4, active compounds read low 0.992 | locus YAL026C, strain drs2, active compounds read low 1.01 | locus YAL030W, strain snc1, active compounds read low 0.999 | locus YBL061C, strain skt5, active compounds read low 1.01 | locus YBR009C, strain hhf1, active compounds read low 1.01 | locus YBR021W, strain FUR4, active compounds read low 0.956 | locus YBR023C, strain chs3, active compounds read low 1 | locus YBR171W, strain sec66, active compounds read low 1.02 | locus YBR229C, strain ROT2, active compounds read low 0.99 | locus YBR231C, strain swc5, active compounds read low 1 | locus YBR279W, strain paf1, active compounds read low 0.976 | locus YCL011C, strain gbp2, active compounds read low 1 | locus YCL016C, strain dcc1, active compounds read low 1.01 | locus YCL029C, strain bik1, active compounds read low 0.986 | locus YCL061C, strain MRC1, active compounds read low 1.01 | locus YCL069W, strain vba3, active compounds read low 0.999 | locus YCR088W, strain abp1, active compounds read low 1.01 | locus YDL005C, strain med2, active compounds read low 1.01 | locus YDL035C, strain GPR1, active compounds read low 1.02 | locus YDL040C, strain nat1, active compounds read low 0.996 | locus YDL074C, strain BRE1, active compounds read low 0.991 | locus YDL101C, strain DUN1, active compounds read low 0.998 | locus YDL134C, strain PPH21, active compounds read low 1.03 | locus YDL185W, strain tfp1, active compounds read low 0.983 | locus YDL192W, strain arf1, active compounds read low 1.01 | locus YDR001C, strain nth1, active compounds read low 0.999 | locus YDR069C, strain doa4, active compounds read low 1.02 | locus YDR101C, strain arx1, active compounds read low 0.996 | locus YDR137W, strain rgp1, active compounds read low 0.884 | locus YDR159W, strain sac3, active compounds read low 1.01 | locus YDR162C, strain NBP2, active compounds read low 1.02 | locus YDR195W, strain ref2 1 | locus YDR297W, strain sur2, active compounds read low 0.998 | locus YDR318W, strain mcm21, active compounds read low 0.987 | locus YDR334W, strain swr1, active compounds read low 1.01 | locus YDR335W, strain msn5, active compounds read low 0.998 | locus YDR388W, active compounds read low 0.98 | locus YDR392W, strain spt3, active compounds read low 1.01 | locus YDR502C, strain sam2, active compounds read low 0.989 | locus YEL003W, strain gim4, active compounds read low 1.01 | locus YEL037C, strain rad23, active compounds read low 1 | locus YEL061C, strain CIN8 (second series), active compounds read low 0.996 | locus YEL061C, strain CIN8, active compounds read low 1 | locus YER015W, strain faa2, active compounds read low 1.02 | locus YER016W, strain bim1, active compounds read low 1 | locus YER110C, active compounds read low 0.96 | locus YER111C, strain swi4, active compounds read low 1.01 | locus YER155C, strain BEM2 (second series), active compounds read low 1.04 | locus YER155C, strain BEM2, active compounds read low 0.983 | locus YER167W, strain BCK2, active compounds read low 0.998 | locus YFR010W, strain ubp6, active compounds read low 1 | locus YGL078C, strain dbp3, active compounds read low 0.971 | locus YGL086W, strain mad1, active compounds read low 0.997 | locus YGL167C, strain pmr1, active compounds read low 1.02 | locus YGL173C, strain kem1, active compounds read low 1.01 | locus YGL227W, strain vid30, active compounds read low 1 | locus YGL240W, strain doc1, active compounds read low 1.01 | locus YGL248W, strain PDE1, active compounds read low 0.996 | locus YGL253W, strain hxk2, active compounds read low 1.01 | locus YGR135W, strain pre9, active compounds read low 0.986 | locus YGR252W, strain gcn5, active compounds read low 0.983 | locus YHR013C, strain ard1, active compounds read low 0.988 | locus YHR027C, strain rpn1, active compounds read low 1 | locus YHR030C, strain SLT2, active compounds read low 0.996 and 0.987 | locus YHR079C, strain IRE1 (second series), active compounds read low 0.988 | locus YHR079C, strain IRE1, active compounds read low 0.98 | locus YHR094C, strain hxt1, active compounds read low 0.973 | locus YHR129C, strain ARP1, active compounds read low 1 | locus YHR142W, strain chs7, active compounds read low 0.996 | locus YHR200W, strain rpn10, active compounds read low 0.988 | locus YIL066C, strain RNR3, active compounds read low 1.01 | locus YIL073C, strain SPO22, active compounds read low 0.98 | locus YIL125W, strain kgd1, active compounds read low 0.987 | locus YIR030C, strain dcg1, active compounds read low 0.974 | locus YJL092W, strain hpr5, active compounds read low 1.01 | locus YJL095W, strain BCK1 (second series), active compounds read low 1 | locus YJL095W, strain BCK1, active compounds read low 1.01 and 1.04 | locus YJL115W, strain asf1, active compounds read low 1.01 | locus YJL129C, strain trk1, active compounds read low 1 | locus YJL134W, strain LCB3, active compounds read low 0.993 | locus YJL154C, strain vps35, active compounds read low 1.01 | locus YJL164C, strain tpk1, active compounds read low 1.01 | locus YJL166W, strain qcr8, active compounds read low 0.995 | locus YJL168C, strain set2, active compounds read low 0.977 | locus YJL187C, strain SWE1 (second series), active compounds read low 1 | locus YJL187C, strain SWE1, active compounds read low 0.99 | locus YJR043C, strain POL32, active compounds read low 1.03
